Drawing on PubChem BioAssay (NCI), this text covers growth inhibition for 9 molecules.

The structures appear in SMILES notation. About 79,000 compounds went through this panel and 15% of them were active in at least one assay; those are over-represented in the sample as a whole. Values without a mark were called inactive. Calls of active or inactive are those of the source. No stated cut-off is given here; in the data, active means growth inhibition above about 70%; inactive means the rest.

The nature of assay [1]: NCI Yeast Anticancer Drug Screen. Data for the rad50 strain (AID 155).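 Further: 0% = growth of vehicle-only cultures of the same strain.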 Conditions: S. cerevisiae rad50 strain growth inhibition, hits give high values. In a few lines:
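Growth of the mutant yeast was measured after compound exposure and referenced to vehicle-treated cultures.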

A short description of assay [2]: NCI Yeast Anticancer Drug Screen. Data for the mec2-1 strain (AID 157). Conditions: S. cerevisiae mec2-1 strain, hits give high values. In short, it runs like this:
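Using mec2-1 yeast: add compound, measure growth, express inhibition versus vehicle-treated cultures.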

Assay [3] is described as follows: NCI Yeast Anticancer Drug Screen. Data for the sgs1 mgt1 strain (AID 161).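 Further: 0% = growth of cultures given vehicle only.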 Conditions: S. cerevisiae sgs1 mgt1 strain, hits give high values. In a few lines:
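Growth of a repair-deficient yeast mutant was monitored after compound treatment and expressed as inhibition relative to vehicle-treated cultures.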

Assay [4] in a line: NCI Yeast Anticancer Drug Screen. Data for the cln2 rad14 strain (AID 165).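 Further: 0% = growth equal to vehicle treated cultures.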 Conditions: S. cerevisiae cln2 rad14 strain, hits give high values. In a few lines: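 Yeast strain cln2 rad14, bearing defects in cell cycle control and DNA repair, serves as the test system; values reflect growth inhibition compared with vehicle.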
Assay [5] can be described thus: NCI Yeast Anticancer Drug Screen. Data for the bub3 strain (AID 167). The settings on record: S. cerevisiae bub3 mutant strain, hits give high values. In a few lines:
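Whole-cell yeast assay. The mutant strain was incubated with compounds, and growth inhibition was determined by comparison with vehicle-treated cells.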

A short description of assay [6]: NCI Yeast Anticancer Drug Screen. Data for the mlh1 rad18 strain (AID 175). Conditions: S. cerevisiae mlh1 rad18 strain growth inhibition, hits give high values. In short, it runs like this: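 Steps: expose repair-defective yeast to compound; measure growth; express inhibition against vehicle-treated controls.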
[7] abbreviates: at 5.0 µM (retest, dose inferred, filed as 0.5).
Setting [8] is: at 50.0 µM (retest, dose inferred, filed as 5.0).

`Oc1c(Br)cc(Cl)cc1C(c1cc(Cl)cc(Br)c1O)C(Cl)(Cl)Cl`: the growth inhibition is 0% in assay [1] (setting [7]); 98% (active) in assay [1] (setting [8]); 96% (active) in assay [1] (at 50.0 µM); 2% in assay [2] (setting [7]); 99% (active) in assay [2] (setting [8]); 98.2% (active) in assay [2] (at 50.0 µM). Also, the growth inhibition in assay [3] (setting [7]) is 3%; in assay [3] (setting [8]), 99% (active); in assay [3] (at 50.0 µM), 97.8% (active); in assay [4] (setting [7]) it was -5%; in assay [4] (setting [8]) it was 98% (active); in assay [4] (at 50.0 µM) it was 97.2% (active). For the same molecule, the growth inhibition in assay [5] (setting [7]) was -1%; in assay [5] (setting [8]) it was 98% (active); in assay [5] (at 50.0 µM) it was 97.1% (active); in assay [6] (setting [7]), 5%; in assay [6] (setting [8]) it was 98% (active); in assay [6] (at 50.0 µM), 90.8% (active).
For `Cc1cc(NS(=O)(=O)c2ccc(Nc3c4ccccc4nc4c(C(=O)NC(CO)(CO)CO)cccc34)cc2)no1`, the growth inhibition is -1% in assay [1] (setting [7]); 17% in assay [1] (setting [8]); 75.2% (active) in assay [1] (at 50.0 µM); -5% in assay [2] (setting [7]); -10% in assay [2] (setting [8]); 23.9% in assay [2] (at 50.0 µM). In addition, the growth inhibition in assay [3] (setting [7]) was -1%; in assay [3] (setting [8]), -3%; in assay [3] (at 50.0 µM), -1.6%; in assay [4] (setting [7]), -21%; in assay [4] (setting [8]), 17%; in assay [4] (at 50.0 µM), 71.5% (active). Moreover, the growth inhibition in assay [5] (setting [7]) was 0%; in assay [5] (setting [8]), -6%; in assay [5] (at 50.0 µM), 6.25%; in assay [6] (setting [7]), -2%; in assay [6] (setting [8]), 19%; in assay [6] (at 50.0 µM), 74% (active).
On to `CCCCCCCCC(=O)NCCN(CCN)C(=O)CCCCCCCC`, for which the growth inhibition was -82% in assay [1] (setting [7]); 97% (active) in assay [1] (setting [8]); 90.2% (active) in assay [1] (at 50.0 µM); -43% in assay [2] (setting [7]); 98% (active) in assay [2] (setting [8]); 93.1% (active) in assay [2] (at 50.0 µM). The growth inhibition is -33% in assay [3] (setting [7]); 97% (active) in assay [3] (setting [8]); 91.7% (active) in assay [3] (at 50.0 µM); -24% in assay [4] (setting [7]); 98% (active) in assay [4] (setting [8]); 89.9% (active) in assay [4] (at 50.0 µM). The growth inhibition in assay [5] (setting [7]) was -47%; in assay [5] (setting [8]), 97% (active); in assay [5] (at 50.0 µM), 90.1% (active); in assay [6] (setting [7]) it was -68%; in assay [6] (setting [8]), 97% (active); in assay [6] (at 50.0 µM), 90% (active).
As for `CS(=O)(=O)OCCN(CCOS(C)(=O)=O)c1ccc(C=Nc2cccc(Cl)c2)cc1`, the growth inhibition was 35% in assay [1] (setting [7]); 90% (active) in assay [1] (setting [8]); 92.7% (active) in assay [1] (at 50.0 µM); 40% in assay [2] (setting [7]); 91% (active) in assay [2] (setting [8]); 86.5% (active) in assay [2] (at 50.0 µM). Moreover, the growth inhibition in assay [3] (setting [7]) was 17%; in assay [3] (setting [8]) it was 74% (active); in assay [3] (at 50.0 µM), 88.8% (active); in assay [4] (setting [7]), 17%; in assay [4] (setting [8]), 86% (active); in assay [4] (at 50.0 µM), 71.3% (active). Further, the growth inhibition in assay [5] (setting [7]) is 1%; in assay [5] (setting [8]), 50%; in assay [5] (at 50.0 µM), 43%; in assay [6] (setting [7]) it was 70% (active); in assay [6] (setting [8]) it was 95% (active); in assay [6] (at 50.0 µM), 96.7% (active).
Consider `O=S1(=O)CC(Cl)(Cl)C1`, for which the growth inhibition was 3% in assay [1] (setting [7]); 49% in assay [1] (setting [8]); 19.6% in assay [1] (at 50.0 µM); 3% in assay [2] (setting [7]); 52% in assay [2] (setting [8]); 2.85% in assay [2] (at 50.0 µM). For the same molecule, the growth inhibition in assay [3] (setting [7]) was 7%; in assay [3] (setting [8]) it was 20%; in assay [3] (at 50.0 µM), 15.1%; in assay [4] (setting [7]) it was -1%; in assay [4] (setting [8]), 25%; in assay [4] (at 50.0 µM), 75.3% (active). Also, the growth inhibition in assay [5] (setting [7]) was 4%; in assay [5] (setting [8]) it was 58%; in assay [5] (at 50.0 µM) it was -17.8%; in assay [6] (setting [7]), 5%; in assay [6] (setting [8]), 58%; in assay [6] (at 50.0 µM), 11.6%.
In the case of `O=C1OC(c2ccccc2)CC1Cc1ccccc1` (configuration not stated), the growth inhibition in assay [1] (setting [7]) was -10%; in assay [1] (setting [8]), -15%; in assay [1] (at 50.0 µM) it was 1.7%; in assay [2] (setting [7]), -32%; in assay [2] (setting [8]), 3%; in assay [2] (at 50.0 µM), -0.25%. The growth inhibition was -2% in assay [3] (setting [7]); 8% in assay [3] (setting [8]); -12.9% in assay [3] (at 50.0 µM); 9% in assay [4] (setting [7]); -5% in assay [4] (setting [8]); -6.55% in assay [4] (at 50.0 µM). Also, the growth inhibition was -2% in assay [5] (setting [7]); 6% in assay [5] (setting [8]); 29.1% in assay [5] (at 50.0 µM); -17% in assay [6] (setting [7]); -21% in assay [6] (setting [8]); -33.8% in assay [6] (at 50.0 µM).
`OC(c1cc2ccccc2o1)c1cc2ccccc2s1` (configuration not stated): the growth inhibition in assay [1] (setting [7]) was -4%; in assay [1] (setting [8]) it was 95% (active); in assay [1] (at 50.0 µM), 44.2%; in assay [2] (setting [7]), -11%; in assay [2] (setting [8]), 94% (active); in assay [2] (at 50.0 µM) it was 75.2% (active). Also, the growth inhibition is 2% in assay [3] (setting [7]); 46% in assay [3] (setting [8]); 70.4% (active) in assay [3] (at 50.0 µM); -12% in assay [4] (setting [7]); 97% (active) in assay [4] (setting [8]); 61.6% in assay [4] (at 50.0 µM). Moreover, the growth inhibition in assay [5] (setting [7]) is -6%; in assay [5] (setting [8]) it was 93% (active); in assay [5] (at 50.0 µM), 78.7% (active); in assay [6] (setting [7]) it was 16%; in assay [6] (setting [8]) it was 94% (active); in assay [6] (at 50.0 µM), 43%.
Take `O=[N+]([O-])c1cc(I)c(O)c(/C=N/NS(=O)(=O)c2ccc(Cl)cc2)c1`: the growth inhibition was -3% in assay [1] (setting [7]); 11% in assay [1] (setting [8]); 88.5% (active) in assay [1] (at 50.0 µM); -8% in assay [2] (setting [7]); 1% in assay [2] (setting [8]); 75.1% (active) in assay [2] (at 50.0 µM). Also, the growth inhibition was -1% in assay [3] (setting [7]); 17% in assay [3] (setting [8]); 77.7% (active) in assay [3] (at 50.0 µM); -9% in assay [4] (setting [7]); -1% in assay [4] (setting [8]); 62.2% in assay [4] (at 50.0 µM). The growth inhibition in assay [5] (setting [7]) was -6%; in assay [5] (setting [8]) it was -1%; in assay [5] (at 50.0 µM), 72% (active); in assay [6] (setting [7]), -2%; in assay [6] (setting [8]), 4%; in assay [6] (at 50.0 µM), 91.8% (active).
As to `CCCCCCCCCN(CCCCCCCCC)CC(O)c1cc2c(c3ccccc13)CCCC2` (configuration not stated), the growth inhibition in assay [1] (setting [7]) is 9%; in assay [1] (setting [8]), 93% (active); in assay [1] (at 50.0 µM), 99% (active); in assay [2] (setting [7]), 38%; in assay [2] (setting [8]), 96% (active); in assay [2] (at 50.0 µM) it was 91% (active). Further, the growth inhibition was 53% in assay [3] (setting [7]); 97% (active) in assay [3] (setting [8]); 99% (active) in assay [3] (at 50.0 µM); 7% in assay [4] (setting [7]); 90% (active) in assay [4] (setting [8]); 98.9% (active) in assay [4] (at 50.0 µM). Besides, the growth inhibition was 11% in assay [5] (setting [7]); 93% (active) in assay [5] (setting [8]); 95.8% (active) in assay [5] (at 50.0 µM); 46% in assay [6] (setting [7]); 95% (active) in assay [6] (setting [8]); 98.8% (active) in assay [6] (at 50.0 µM).
